# Experimental data reported in PubChem BioAssay AID686979 (National Center for Advancing Translational Sciences (NCATS), 2013).
# The campaign covered roughly 420,000 compounds. About 50,000 (12%) were called active. Roughly 26% stayed inconclusive and do not appear here. The call rests on the fitted dose curve; in most records, active means well fitted inhibition curve with a large enough effect; inconclusive means small, poorly fitted or top-dose-only effect; inactive means flat fitted curve, though single readings scatter. What follows is part of a selection rich in actives, with near analogues and random picks from the rest.
# Assay: qHTS for Inhibitors of human tyrosyl-DNA phosphodiesterase 1 (TDP1): qHTS in cells in presence of CPT; further: nearly all actives have a fitted effect of over 55% in size
# Details: chicken DT40 Tdp1-/-;hTDP1 cells + 20 nM CPT, ATP luminescence, 48 h; series mostly up to 46.2 µM; activity change, negative = growth inhibition: at the top concentration
# In short: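 Cell growth measured by CellTiter-Glo luminescence after a minimum 48 h, 37 C compound exposure with 20 nM CPT in Tdp1-knockout DT40 cells stably expressing hTDP1, seeded 400/well; qHTS titration format.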
# On the % scale 0 is the no-effect control and ±100 the full control effect; potency means the concentration at half of the fitted maximal effect.
Structure (SMILES),"activity change, negative = growth inhibition",Potency
CCCn1nnnc1NCc1ccc(OC)cc1,-2.53% (inactive),–
O=C1C=C(c2cccc(Br)c2)C[C@@H](c2ccc(F)cc2)C1,-29.7% (inactive),–
C=CCNC(=O)C1CC2c3ccccc3C1c1ccccc12 (configuration not stated),-16.5% (inactive),–
COc1cc2c(cc1OC)C(c1ccc(C)o1)CC(=O)N2 (configuration not stated),10.7% (inactive),–
CCc1ccc(C(CNc2nc(C(F)(F)F)nc3ccccc23)N(C)C)cc1 (configuration not stated),–,16.4 µM (active)
CCn1c(CC(=O)Nc2ccccc2)nnc1SCC(=O)N1CCOCC1,7.88% (inactive),–
CCCc1nc2ccccc2n1C(C)C(=O)NC(C)(C)C (configuration not stated),-17.6% (inactive),–
Cn1cnc(S(=O)(=O)Nc2ccc3c(c2)OCCO3)c1,-11.7% (inactive),–
Cc1c(NC(=O)c2coc(=O)c(Br)c2)c(=O)n(-c2ccccc2)n1C,–,2.59 µM (active)
CCc1ccc(N(C(=O)c2csnn2)C(C(=O)NC2CCCCC2)c2cccnc2)cc1 (configuration not stated),-12.1% (inactive),–
Cn1c(SCC(=O)NC2CCCCC2)nnc1-c1cc2ccccc2o1,-15.6% (inactive),–
CCN1CCN(c2nc(Nc3cccc(F)c3)nc(N)c2[N+](=O)[O-])CC1,-19.7% (inactive),–
Nc1cc2c(cc1Br)-c1ccc(F)cc1C2=O,-14.1% (inactive),–
COc1ccc(C)cc1S(=O)(=O)Nc1cccc(Cl)c1Cl,-10.9% (inactive),–
Cc1ccc(Cl)cc1N1CCN(S(=O)(=O)c2cc3[nH]c(=O)c(=O)[nH]c3cc2C)CC1,3.27% (inactive),–
O=C(CSc1ncn[nH]1)Nc1ccc(Br)cc1Br,-2.92% (inactive),–
COc1ccc(OCC(=O)Nc2cc(C)c(Cl)cc2OC)c([N+](=O)[O-])c1,-1.34% (inactive),–
COc1cc(OC)cc(C(=O)N[C@H](C(=O)OCC(=O)NC(C)c2ccccc2)C(C)C)c1 (some centres not stated),–,inactive
Cc1ccc2c(c1)C1CN(C)CCC1N2C(=S)Nc1ccc(OC(F)F)cc1 (configuration not stated),-1.44% (inactive),–
Cc1ccc(S(=O)(=O)CC(=O)NC(C)c2ccccc2)cc1 (configuration not stated),8.16% (inactive),–
Cc1noc(C)c1-c1nc(CSc2ccc(Cl)cc2)no1,8.49% (inactive),–
Cc1ccc(C)c(NC(=O)C2CCCN(S(=O)(=O)c3cn(C)cn3)C2)c1 (configuration not stated),-4.35% (inactive),–
NC1=CC(=O)C(=O)c2cccnc21,–,3.66 µM (active)

Structure (SMILES),"activity change, negative = growth inhibition",Potency
CN(C)c1ccc(/C=C/c2sc3ccccc3[n+]2C)cc1,–,0.0447 µM (active)
COc1ccc(C2OC(=O)CC2C(=O)NC(C)C)cc1 (configuration not stated),-2.88% (inactive),–
CCc1nn(CC(=O)Nc2cc(C)cc(C)c2)c(=O)c2cc3sccc3n12,–,4.11 µM (active)
O=C(CSc1nc(-c2cccc(F)c2)[nH]c1-c1ccccc1)Nc1ccc2c(c1)OCO2,–,10.3 µM (active)
CCn1cc(C(=O)N2CC(C)CC(C)C2)c(=O)c2cc(S(=O)(=O)N3CCCC3)ccc21 (configuration not stated),-9.06% (inactive),–
O=C(CCc1ccccc1)Nc1nn[nH]n1,1.24% (inactive),–
COc1cccc(NC(=O)C(Sc2nnnn2C)c2ccccc2)c1 (configuration not stated),-14.2% (inactive),–
COc1ccc2c(c1)c1nc3n(c(=O)c1n2CC(=O)Nc1ccccc1)CCS3,0.0881% (inactive),–
O=C(Nc1ccn(Cc2ccc(F)cc2)n1)c1ccncc1,–,18.4 µM (active)
CCC(=O)N1CCC(C(N)=O)(N2CCCCC2)CC1,8.22% (inactive),–
Cc1ccnc(NS(=O)(=O)c2ccc(NC(=O)c3ccc(S(=O)(=O)N4CCOCC4)cc3)cc2)n1,-0.712% (inactive),–
COc1ccc(/C=C2/CCCc3ccccc3C2=O)cc1,–,5.8 µM (active)
CCCOc1ccc(N/C=C/C(=O)C(C)(C)C)cc1,-14.5% (inactive),–
COc1cccc(NC(=O)CN2CCN(c3nc(-c4cccc(OC)c4)cs3)CC2)c1,-27.1% (inactive),–
COc1ccc(C(=O)NNc2cc(C)nc(NNC(=O)c3ccc(OC)cc3)n2)cc1,1.43% (inactive),–
O=C1OC(C(=O)Nc2cccc(Br)c2)Cc2ccccc21 (configuration not stated),8.89% (inactive),–
CN(C)c1ccc(NC(=O)CN2C3CCCC2CC(NC(=O)c2ccccc2)C3)cc1 (configuration not stated),-2% (inactive),–
CNC(=S)Nc1ccc([N+](=O)[O-])cc1,-11.1% (inactive),–
CN1CCN(NC(=O)c2ccc(S(=O)(=O)N3CCCCCC3)cc2)CC1,5.37% (inactive),–
Nc1nonc1-c1nc2ccccc2n1Cc1ccc(F)cc1,–,16.4 µM (active)
CCOC(=O)Cc1cc(=O)[nH]c(/N=C(\N)Nc2ccc(OC)cc2)n1,-18.9% (inactive),–
O=C(NCC(=O)N1CCCC(C(F)(F)F)C1)c1ccccc1F (configuration not stated),-11.4% (inactive),–
O=C(NCc1ccco1)c1nc2ncccn2n1,1.29% (inactive),–

Structure (SMILES),"activity change, negative = growth inhibition",Potency
NS(=O)(=O)c1ccc(NC2=CC(c3ccc(F)cc3)N(c3ccc(S(N)(=O)=O)cc3)C2=O)cc1 (configuration not stated),-11.3% (inactive),–
CCN1CCN(CCCNC(=O)c2ccc3c(c2)sc2nc(-c4ccc(OC)cc4)cn23)CC1,–,0.92 µM (active)
O=[N+]([O-])c1ccccc1OCCCCN1CCCCC1,-1.52% (inactive),–
O=C(NCC(O)c1nc2ccccc2[nH]1)c1ccc(Br)cc1 (configuration not stated),-11.6% (inactive),–
CCOc1ccc(N(C)S(=O)(=O)c2cc(-c3cnc(C)o3)ccc2OC)cc1,–,25.9 µM (active)
COCCn1c(=O)c(-c2ccccc2)nc2cnc(N3CCOCC3)nc21,1.6% (inactive),–
Cc1onc(C(=O)Nc2ccc3c(c2)OCO3)c1[N+](=O)[O-],-30.1% (inactive),–
O=C(Nc1ccc2nc3n(c(=O)c2c1)CCCC3)c1ccc(Cl)nc1,-13.5% (inactive),–
COc1cc(C(=O)Nn2c(O)c(C3=c4ccccc4=NC3=O)sc2=S)ccc1O,0.512% (inactive),–
COc1ccc(C)cc1Nc1nc(C)nc2c1oc1ccccc12,-29.3% (inactive),–
CCOC(=O)C1CCN(C(=O)CN2C(=O)NC(C)(c3ccc4cc(OC)ccc4c3)C2=O)CC1 (configuration not stated),–,18.4 µM (active)
CCN1CCN(CCNC(=O)c2ccc3c(c2)NC(=O)/C(=C\c2cccc(Cl)c2)S3)CC1,–,23.1 µM (active)
CCc1ccc(OCCCn2c(CCCNC(=O)C3CCCCC3)nc3ccccc32)cc1,–,8.91 µM (active)
O=C(CC[C@H]1O[C@@H](n2ccc(=O)[nH]c2=O)[C@H](O)[C@@H]1O)N[C@H](Cc1ccccc1)C(=O)NCCCN1CCCC1=O,3.41% (inactive),–
Cc1c(NC(=O)c2cc(-c3ccc(Br)cc3)on2)c(=O)n(-c2ccccc2)n1C,0.485% (inactive),–
COc1cc(OC)c(C(=O)NNC(=O)c2ccccc2-n2cccc2)cc1OC,-11.7% (inactive),–
c1ccc2c(CCN3CCNC[C@H]3Cc3cccc4ccccc34)cccc2c1,–,20.6 µM (active)
CCN(C(=O)CSc1nnnn1-c1ccc(OC)cc1)C1CCS(=O)(=O)C1 (configuration not stated),4.62% (inactive),–
CC(C)CC1C(=O)N(Cc2cn(Cc3ccco3)nn2)CCS(=O)(=O)N1Cc1ccc(-c2ccc(Cl)c(Cl)c2)cc1 (configuration not stated),–,18.4 µM (active)
CCOC(=O)c1sc(=NC(=O)c2ccc(Br)cc2)n(C)c1C,3.17% (inactive),–
COc1ccc(S(=O)(=O)N2CCC(C(=O)NCCC(=O)NCCc3cccc(F)c3)CC2)cc1,-23.3% (inactive),–
